A selection: hits, their analogues and other compounds. The true share with any hit is near 4.7%.
ADAM17 inh – inhibitors of human ADAM17; P78536; recombinant ADAM17, EDANS/DABCYL FRET peptide cleavage; inhibition, % at 6.95 µM; 370,000 tested, 0.83% active; AID 720648;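 active means inhibition above the mean of compounds lying between control limits plus 3 SD, set per campaign, cut at about 8.5% in these data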;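 further: 0% = DMSO-only wells as the low control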
Pemphigus Ab inh – blocks pemphigus antibody binding to human desmoglein-3 | 310,000 tested, 0.48% active | DSG3-coupled beads, scFv-anti-DSG3-GFP binding, flow cytometry; active compounds read low | binding (percent of control), % at 10 µM | AID 588358 | P32926;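 active means binding more than 3 SD below its plate's average and above zero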;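 further: hits lower antibody fragment binding to DSG3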
rCAG binder – molecules binding r(CAG) RNA repeats. r(CAG) RNA repeat, TO-PRO-1 dye displacement fluorescence. AID 651821. inhibition, % at 3 µM. 370,000 tested, 1.3% active;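 active means inhibition above the plate cutoff, the mean of all test compounds on that plate plus 3 SD, cut at about 35% in these data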;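 further: 0% = DMSO alone and 100% = 100 µM mitoxantrone as full dye displacement; higher means more dye released from RNA so lower well fluorescence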
MPTP inh – blocks calcium-induced mitochondrial swelling; isolated mouse mitochondria, Ca2+ swelling absorbance, 30 min; inhibition, % at 10 µM; 360,000 tested, 1.4% active; AID 602449;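 active means inhibition of 50% or more, scaled per plate between neutral and stimulator controls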;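 further: 0% = DMSO wells given calcium and 100% = 1 mM EGTA wells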
ADAM10 inh – inhibitors of human ADAM10; O14672; recombinant ADAM10, EDANS/DABCYL FRET peptide cleavage, 3 h; inhibition, % at 7 µM; 370,000 tested, 0.62% active; AID 720582;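 active means inhibition above a per-campaign cutoff equal to the mean of compounds falling between control-based bounds plus 3 SD, cut at about 20% in these data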;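 further: 0% = DMSO wells while the 100% control is not disclosed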
Target sequence (O14672 214-748 limits assumed): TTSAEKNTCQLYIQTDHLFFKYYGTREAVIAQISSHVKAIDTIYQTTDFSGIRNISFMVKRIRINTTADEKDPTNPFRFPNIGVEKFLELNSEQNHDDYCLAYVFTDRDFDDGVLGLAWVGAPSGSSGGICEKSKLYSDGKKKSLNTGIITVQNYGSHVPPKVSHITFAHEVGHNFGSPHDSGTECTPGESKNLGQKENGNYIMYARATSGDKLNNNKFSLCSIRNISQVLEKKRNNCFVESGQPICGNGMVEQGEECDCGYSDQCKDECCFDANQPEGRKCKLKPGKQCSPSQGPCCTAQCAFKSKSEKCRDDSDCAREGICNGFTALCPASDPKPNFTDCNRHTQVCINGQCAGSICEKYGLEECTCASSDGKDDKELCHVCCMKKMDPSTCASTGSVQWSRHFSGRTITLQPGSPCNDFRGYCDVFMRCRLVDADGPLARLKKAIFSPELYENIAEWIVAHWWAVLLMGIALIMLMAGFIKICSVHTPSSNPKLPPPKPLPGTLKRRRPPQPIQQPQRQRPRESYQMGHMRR
proKLK7 act – activators of human kallikrein-7 zymogen. purified proKLK7, EDANS-DABCYL substrate fluorescence; 100% is mature enzyme control, 0% vehicle. activation, % at 7 µM. 370,000 tested, 0.9% active;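 active means activation above the mean of all tested compounds plus 3 SD, computed per campaign excluding outliers beyond control limits, cut at about 13% in these data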
Target sequence (P49862 whole entry, looked up): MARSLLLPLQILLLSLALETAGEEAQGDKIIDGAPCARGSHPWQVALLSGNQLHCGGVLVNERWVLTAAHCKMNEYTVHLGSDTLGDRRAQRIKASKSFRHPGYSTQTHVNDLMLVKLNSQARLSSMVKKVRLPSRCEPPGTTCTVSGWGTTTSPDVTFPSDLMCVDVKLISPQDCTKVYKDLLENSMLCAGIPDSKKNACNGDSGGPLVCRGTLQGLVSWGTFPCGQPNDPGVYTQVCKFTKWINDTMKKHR
rCAG bind conf – r(CAG) RNA repeat binding, confirmation | shares compounds with rCAG binder | TO-PRO-1 dye displacement fluorescence | inhibition, % at 3 µM | 4,300 tested, 70% active | AID 652065;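 active means inhibition above a per-plate cutoff, the mean inhibition of sample wells plus 3 SD, cut at about 35% in these data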;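 further: loss of TO-PRO-1 fluorescence as compound displaces dye from 1x1 AA loop RNA; 0% = DMSO only wells and 100% = 100 µM mitoxantrone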
DNA CAG counter – disrupts DNA CAG TO-PRO-1 complex, flagging rCAG hits | d(CAG) DNA oligo TO-PRO-1 dye displacement, fluorescence | 4,300 tested, 94% active | shares compounds with rCAG binder | AID 652068 | inhibition, % at 3 µM;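 active means inhibition above its plate's cutoff, the mean test-well inhibition plus 3 SD, cut at about 4.8% in these data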;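 further: 0% = DNA dye mix with DMSO and 100% = 100 µM mitoxantrone; hits displace the dye from DNA and so lower well fluorescence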
DNA CAG DR – DNA CAG dye complex inhibition, dose response counter-screen; shares compounds with rCAG binder; IC50, µM; DNA CAG/GTC duplex TO-PRO-1 dye displacement fluorescence; 250 tested, 20% active; in the data active means IC50 below about 10 µM
The depositor's hits bear a star; i = inactive; · = no result given.

SMILES | ADAM17 inh | Pemphigus Ab inh | rCAG binder | MPTP inh | ADAM10 inh | proKLK7 act | rCAG bind conf | DNA CAG counter | others
CCOC(=O)c1cc2c(=O)n3ccccc3nc2n(Cc2ccco2)c1=NC(=O)c1ccccc1OC | -469.9 | · | 8.5 | 1.1 | i | 8.1 | · | ·
CC(=O)c1ccc(NC(=O)CN2C(=O)/C(=C/C=C/c3ccccc3)SC2=S)cc1 | 4.4 | 80.2* | 38.4* | -0.7 | 15.7 | -0.5 | 21.6 | 15.5*
CCOC(=O)C(=O)N/N=C(/c1ccccc1)c1ccc(OC)cc1 | -1.9 | 101.7 | -5.1 | 2.4 | -1.4 | 0.0 | · | ·
Cc1ccc(Nc2nc(-c3ccccc3)cs2)nc1 | 5.9 | 107.8 | 46.8* | 0.8 | 1.1 | -0.5 | 3.6 | 0.8
CCOC(=O)c1ccc(NC(=O)c2c(NC(=O)CCC(=O)O)sc3c2CCCCC3)cc1 | 2.1 | 100.7 | 43.0* | -2.1 | 3.0 | 0.1 | 34.4 | 10.4*
COc1ccc(CN(C)S(=O)(=O)c2nnc(NC(=O)c3ccccc3)s2)cc1OC | -3.5 | · | 10.4 | 1.4 | -1.3 | 0.2 | · | ·
COC(=O)c1sc(-c2ccc(Cl)cc2)cc1NC(=O)/C=C/C(=O)O | -6.1 | 112.5 | 11.8 | -2.5 | -8.7 | -0.4 | · | ·
Cc1ccc(SC(CC(=O)c2ccc(F)cc2)C(=O)O)cc1 (centres undefined) | -5.0 | 103.6 | 1.3 | 0.6 | -2.8 | 0.1 | · | ·
Cc1ccc(-n2c(SCC(=O)Nc3ccc(Oc4ccccc4)cc3)nnc2-c2cccc(C)c2)cc1 | -1.4 | · | 8.1 | · | -8.0 | 0.5 | · | ·
Cn1c(COc2ccccc2)nnc1SCC(=O)Nc1ccc(S(=O)(=O)Nc2nccs2)cc1 | 0.4 | · | 48.9* | · | -1.3 | -1.1 | 46.6* | 17.7*
COC(=O)c1sc(-c2ccc(C(C)(C)C)cc2)cc1NC(=O)CCC(=O)O | -36.2 | 102.5 | 72.5* | 7.1 | -65.3 | 0.2 | 72.4* | 29.3*
CCOC(=O)CC1(Cc2ccccc2)Oc2ccccc2O1 | -0.3 | · | 0.1 | · | -7.7 | 0.4 | · | ·
CCOc1cc(C=NN2CCN(Cc3ccc(C)cc3)CC2)ccc1O | -2.0 | · | 2.1 | · | -3.7 | 0.4 | · | ·
CCCCOc1ccc(S(=O)(=O)NC(=O)C2(C)CCN2C(=O)CCc2ccccc2)cc1 (centres undefined) | 0.5 | · | 39.4* | 0.3 | 2.3 | 1.0 | 32.5 | 7.2*
COc1ccc(C=C2OC(=O)C(C(C)=O)=C2O)cc1 | -32.2 | 107.5 | 34.5 | 0.0 | -117.0 | 2.7 | · | ·
O=C(/C=C/c1ccc(O)c([N+](=O)[O-])c1)c1ccc2ccccc2c1 | -1.0 | 102.5 | 42.3* | 20.9 | 11.7 | -0.1 | 77.9* | 39.2*
O=C(O)CSc1nc(SCc2ccccc2Cl)nc2c1CCCC2 | 0.1 | · | 41.5* | 0.8 | 10.2 | 0.3 | 35.7* | 11.2* | DNA CAG DR=>29.9
Cc1cc(Br)cn2c(Cc3ccccc3C(F)(F)F)c(-c3ccc(F)cc3)nc12 | 3.2 | · | 55.3* | · | 5.2 | 0.4 | 43.1* | 10.6* | DNA CAG DR=>29.9
NNC(=O)c1cc(NS(=O)(=O)c2cccs2)cc(NS(=O)(=O)c2cccs2)c1 | -0.3 | 89.4 | 41.9* | -1.4 | -1.9 | -0.2 | 8.7 | 4.7*
Cc1cc2oc(=O)cc(CN3CCC(C)CC3)c2cc1Cl | -3.3 | · | 2.7 | 0.4 | 7.3 | -0.1 | · | ·
CC1C(c2ccc3c(c2)OCO3)c2cc3c(cc2OC1N1CCOCC1)OCO3 (centres undefined) | 2.9 | 95.3 | 3.2 | 1.0 | 0.9 | 0.2 | · | ·
CCCc1nc(SCC(=O)N2CCC(C)CC2)c2c(=O)n(C)c(=O)n(C)c2n1 | 1.7 | 98.4 | -2.8 | 1.3 | 8.2 | 0.5 | · | ·
O=c1[nH]c2cc(S(=O)(=O)CCO)ccc2o1 | -3.0 | 100.1 | 35.9* | -1.1 | -2.0 | 0.4 | 2.1 | 0.9
Cc1ccc(NC(=O)Nc2cccc(Cl)c2)c(C(=O)O)c1 | -61.1 | 98.6 | 46.6* | 10.6 | -207.6 | -1.6 | 20.9 | 2.9
O=C(CSc1cc([N+](=O)[O-])cc(S(=O)(=O)Cc2ccccc2)c1)NC1CC1 | 0.6 | 103.6 | 56.0* | -0.4 | 0.8 | -0.6 | 5.4 | 5.6*
SMILES | ADAM17 inh | Pemphigus Ab inh | rCAG binder | MPTP inh | ADAM10 inh | proKLK7 act | rCAG bind conf | DNA CAG counter | others
COc1cc(/C=C2\SC(=S)N(NC(=O)c3cccnc3)C2=O)ccc1O | -0.8 | 98.2 | -7.2 | 7.6 | 1.9 | 1.0 | · | ·
O=C(O)CCC(=O)N1CCc2cc(S(=O)(=O)N(CCc3ccccc3)Cc3ccccc3)ccc21 | 7.0 | 102.6 | 62.8* | 2.9 | 16.6 | 0.5 | 69.5* | 30.4* | DNA CAG DR=i
O=C(CCN1C(=O)/C(=C/c2ccco2)SC1=S)Nc1ccc(O)cc1C(=O)O | -15.4 | 105.0 | 92.9* | -0.5 | -14.3 | -0.5 | 69.7* | 26.7* | DNA CAG DR=7.29*
COCCCn1cnn2c(=O)c3ccccc3nc2c1=O | -9.2 | · | 2.1 | · | -18.9 | -0.3 | · | ·
CCOC(=O)c1c(-c2ccccc2)oc2ccc(O)cc12 | -7.1 | 86.5 | 2.9 | 1.4 | -11.8 | 0.9 | · | ·
COc1ccc(CC(=O)NNC2=Nc3cccc4cccc2c34)cc1OC | -2.0 | 97.2 | 2.5 | 4.6 | -2.2 | 0.2 | · | ·
O=C(CSc1nc2ccccc2c(=O)n1Cc1ccccc1)Nc1ccc(Br)cc1C(=O)O | 1.2 | 107.4 | 66.2* | 6.2 | 7.0 | -0.1 | 83.5* | 55.7*
Cc1cc(-n2c(=S)sc3c(=O)n(-c4ccc(F)cc4)c(SCC(=O)O)nc32)ccc1Cl | 2.3 | 92.9 | 48.4* | 1.5 | -5.3 | 0.3 | 38.1* | 11.9*
O=[N+]([O-])c1ccccc1N/N=C/c1c[nH]c2ccccc12 | -1.8 | 103.5 | 36.5* | 9.1 | -3.2 | 0.2 | 24.6 | 15.8*
Brc1ccc2nc(-c3ccc(CN4CCC(c5nc6ccccc6[nH]5)CC4)cc3)c(-c3ccccc3)nc2c1 | 2.6 | · | 13.9 | · | 0.1 | -6.5 | · | ·
COc1ccc(CNC(=O)c2cc3c(=O)n4cccc(C)c4nc3n(CC3CCCO3)c2=N)cc1 (centres undefined) | -72.8 | 106.8 | 6.3 | 0.7 | -224.0 | -0.9 | · | ·
O=C1OCCC1=CN1CCCCC1 | -7.4 | 98.7 | 1.3 | 1.9 | -10.9 | -1.1 | · | ·
CC(=O)c1sc(NC(=O)CSC(C)C(=O)Nc2cc(C)on2)nc1-c1ccccc1 (centres undefined) | 0.9 | 93.5 | -0.1 | 0.2 | -2.6 | 0.1 | · | ·
O=C(NC(Cc1ccccc1)C(=O)O)/C(=C\c1ccco1)NC(=O)c1ccc(Br)cc1 (centres undefined) | -3.4 | 109.7 | 36.8* | 1.2 | -1.4 | 0.0 | 34.2 | 8.2*

Screening data from PubChem BioAssay.
